ClpP mod = qHTS Assay for Activators of ClpP. purified B. subtilis ClpP, FRET peptide cleavage, 20 min. ATP-dependent Clp protease proteolytic subunit (Bacillus subtilis (strain 168)), P80244. Potency, µM (titrated, usually from 57.5 µM), inactives show at the top dose activity change, negative = active. 340,000 compounds, 1.9% hits; active = well fitted falling curve with a large enough effect; inconclusive = small, poorly fitted or top-dose-only effect; inactive = no such curve, though single readings can be large or run the other way; also: the source files actives as falling curves though it sought activators and does not explain the sign; nearly all actives have a fitted effect of over 65% in size
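Buffer: 100 mM Tris/HCl pH8, 100 mM KCl, 0.05% low protease BSA, 2.5% glycerol, 0.01% Tween-20. ClpP 10 microg/mL final; 20 min RT; delta FRET normalized to ADEP and DMSO controls.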
DT40 TDP1 no CPT = qHTS for Inhibitors of human tyrosyl-DNA phosphodiesterase 1 (TDP1): qHTS in cells in absence of CPT; DT40 Tdp1-/- hTDP1 cells, no CPT, ATP luminescence, 48 h; Potency, µM (top dose mostly 46.2 µM), for inactives: at the top dose activity change, negative = growth inhibition, hits mostly inhibitors; 420,000 compounds, 15% hits; AID 686978, 2013; also: % is scaled to controls: 0 for no effect and ±100 for the full control effect; nearly all actives have a fitted effect of over 55% in size
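Luminescent ATP content (CellTiter-Glo) served as the growth readout. Knockout chicken DT40 cells expressing human TDP1 were exposed to compounds without camptothecin for a minimum 48 hr at 37 °C.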
TDP1 inh = inhibitors of human tyrosyl-DNA phosphodiesterase TDP1; Q9NUW8; recombinant TDP1, AlphaScreen DNA substrate cleavage; Potency, µM (series often up to 130 µM), for inactives: at the highest dose activity change, negative = inhibition, most hits filed as inhibitors; 350,000 compounds, 0.28% hits; AID 485290; also: % is scaled to controls: 0 for no effect and ±100 for the full control effect; nearly all actives have a fitted effect of over 40% in size
Target sequence (Q9NUW8 whole entry, looked up): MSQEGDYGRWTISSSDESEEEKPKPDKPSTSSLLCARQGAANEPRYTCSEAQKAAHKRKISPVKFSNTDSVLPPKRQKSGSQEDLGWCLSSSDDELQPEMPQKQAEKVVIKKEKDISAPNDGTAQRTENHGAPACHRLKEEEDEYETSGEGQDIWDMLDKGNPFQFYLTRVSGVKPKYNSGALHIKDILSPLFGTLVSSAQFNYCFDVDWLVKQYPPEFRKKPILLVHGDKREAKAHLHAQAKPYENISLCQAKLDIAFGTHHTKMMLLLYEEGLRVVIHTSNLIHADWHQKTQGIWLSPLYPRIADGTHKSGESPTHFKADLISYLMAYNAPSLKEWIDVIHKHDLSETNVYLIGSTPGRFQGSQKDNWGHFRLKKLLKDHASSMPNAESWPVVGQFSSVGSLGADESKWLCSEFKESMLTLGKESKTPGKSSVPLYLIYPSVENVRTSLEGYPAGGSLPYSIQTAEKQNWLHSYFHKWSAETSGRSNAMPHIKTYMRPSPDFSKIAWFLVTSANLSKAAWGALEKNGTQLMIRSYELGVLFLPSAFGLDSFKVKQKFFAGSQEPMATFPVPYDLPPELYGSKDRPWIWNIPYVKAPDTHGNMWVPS
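Compounds were preincubated with Tdp1 (1 nM final) for 15 min at room temperature before substrate (15 nM final) started a 5 min reaction; beads (10 ug/ml final) were then added for 10 min before AlphaScreen detection.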
TDP1 cell CPT = growth inhibition of DT40 Tdp1-/-;hTDP1 cells with camptothecin (screen for TDP1 inhibitors). chicken DT40 Tdp1-/-;hTDP1 cells + 20 nM CPT, ATP luminescence, 48 h. Potency, µM (top dose mostly 46.2 µM), inactives show at the top dose activity change, negative = growth inhibition, most hits filed as inhibitors. 420,000 compounds, 12% hits; also: % is scaled to controls: 0 for no effect and ±100 for the full control effect; nearly all actives have a fitted effect of over 55% in size
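Cell growth measured by CellTiter-Glo luminescence after a minimum 48 h, 37 C compound exposure with 20 nM CPT in Tdp1-knockout DT40 cells stably expressing hTDP1, seeded 400/well; qHTS titration format.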
* marks the source's active call; other numbers are inactive results; ? = inconclusive; nt = no result given; ! = not confirmed by another sample; [ ] = remark or other dose. Hits are enriched below; roughly 17% of the tested compounds scored in any of these assays. Unless noted, calls follow the shape of the dose curve; as a rule, active = well fitted curve in the direction sought with a large enough effect; inconclusive = small, poorly fitted or top-dose-only effect, or another doubt; inactive = no such curve, though single readings can be large; an effect the other way counts as inactive or inconclusive. Potency is read from the fitted curve at half-maximal effect.

SMILES | ClpP mod | DT40 TDP1 no CPT | TDP1 inh | TDP1 cell CPT
CC1=NN(C(=O)c2ccccc2)C(O)(c2ccc(Br)cc2)C1 (centres undefined) | nt | ? | 2.5% | 5.8µM*
O=C(Nc1ccc(C(=O)N2CCN(c3cccc(Cl)c3)CC2)cc1)c1nsc2ccccc12 | -5.8% | 13µM* | 2.7% | ?
Cc1ccc(S(=O)(=O)/C=C/C#N)cc1 | nt | 0.651µM* | 21.3% | 1.3µM*
Nc1ncnc2c1ncn2[C@@H]1O[C@H](C(=O)NCC2CCN(Cc3ccccc3)CC2)[C@@H](O)[C@H]1O | 1.3% | -11.5% | nt | -2.5%
O=C(c1cc(COc2c(F)cccc2F)on1)N1CCC(c2ccncc2)CC1 | -1.2% | 9.2µM* | 2.7% | 9.2µM*
CC1CCCC(NC(=S)Nc2cccc(S(=O)(=O)N(C)C)c2)C1C (centres undefined) | nt | 18.4µM* | 2.6% | ?
O=C(c1ccc(S(=O)(=O)N2CCCCCC2)cc1)N(c1ccccn1)C1CCCCC1 | nt | ? | 2.7% | ?
CCOC(=O)C1(CCOc2ccccc2)CCN(Cc2ccc(O)cc2)CC1 | 3.1% | ? | nt | ?
Cc1ccnc(NS(=O)(=O)c2cc(-c3cc(C)no3)ccc2C)c1 | -27.1% | -11.3% | 5.3% | 0.3%
Nc1ccc(N=Nc2ccc(O)cc2)c(N)n1 | 14.7% | 14.6µM* | nt | 20.6µM*
COC(=O)c1cc2oc3ccccc3c2n1CC(=O)Nc1ccc(OC)c(OC)c1 | 4.2% | -7.6% | 5.9% | -19.5%
CCc1ccc(OCC(=O)N2CCN(c3ccccn3)CC2)c(Br)c1 | ? | ? | 2.1% | 13µM*
COc1cc2c(cc1NC(=O)c1cccc(S(=O)(=O)N(C)C)c1)oc1ccccc12 | ? | 14.6µM* | 4.5% | 10.3µM*
COC(=O)[C@@]1(Cc2ccc(F)cc2)[C@H]2c3cc(C(=O)N(C)C)n(Cc4ccc(OC(F)(F)F)cc4)c3C[C@H]2CN1C(=O)c1ccccc1 | nt | nt | 6.6% | nt
COc1cc(OC)c(NC(=O)Nc2cccc(OCc3cc(=O)n4ccccc4n3)c2)cc1Cl | -7.9% | 13µM* | 2.7% | 18.4µM*
COc1ccc(C=O)cc1COc1ccc([N+](=O)[O-])c(C)c1 | nt | 20.6µM* | -1.8% | 16.4µM*
O=C(NC1CCCC1)c1ccc2c(c1)N(Cc1ccc(F)cc1)CCS2 | 3.9% | ? | 2.9% | ?
CCOc1cc(S(=O)(=O)n2cnc(C)c2)ccc1Cl | nt | -14.6% | 0.0% | -23.0%
O=C(COC(=O)c1cc([N+](=O)[O-])ccc1NCCO)Nc1cccnc1Cl | nt | ? | 1.0% | -22.4%
CCc1ccc(S(=O)(=O)c2nnn3c2nc(NC(C)C)c2sccc23)cc1 | -10.9% | ? | 0.0% | 20.6µM*
CCOc1ccccc1N1CCN(C(=O)c2cc3ccccc3cc2OC)CC1 | -0.8% | 4.61µM* | 6.8% | 3.66µM*
Cn1c2c(c3ccccc31)CCN=C2c1ccccc1 | -2.2% | -12.0% | nt | ?
COc1ccc(C=O)cc1COc1ccccc1F | -1.9% | ? | -2.6% | ?
CC(c1nnc(SCC(=O)Nc2cccnc2Cl)n1Cc1ccccc1)N(C)C (centres undefined) | nt | -0.2% | 0.0% | 12.9%
O=c1cc(-c2ccccc2)c2cc(Cl)c3c(c2o1)CN(Cc1ccccc1)CO3 | -5.3% | ? | 4.9% | ?
SMILES | ClpP mod | DT40 TDP1 no CPT | TDP1 inh | TDP1 cell CPT
O=C(CNC(=O)c1ccc(S(=O)(=O)N2CCCC2)cc1)N/N=C/c1ccccc1Cl | -0.9% | 13µM* | 4.2% | ?
CC(=O)C1=C(OC(=O)C(C)C)c2ccccc2S(=O)(=O)N1Cc1ccccc1 | 0.7% | ? | 4.7% | ?
CCOc1ccccc1NC(=O)C1CCC(CNS(=O)(=O)c2ccc3c(c2)CCCC(=O)N3)CC1 (centres undefined) | 1.1% | 23.1µM* | 0.0% | ?
CCOC(=O)CNc1ccc(C(=O)OCC)cc1[N+](=O)[O-] | -1.7% | -26.9% | 5.5% | -5.5%
Cc1cc(C)cc(NC(=O)Nc2ccc3nc(N4CCN(C)CC4)cc(C)c3c2)c1 | 4.3% | 20.6µM* | 1.1% | 23.1µM*
Cc1nc2ccc(S(=O)(=O)N(CC(=O)Nc3ccc(F)cc3F)Cc3ccccc3)cc2s1 | -0.8% | ? | 3.2% | ?
CCCc1nc2c(nnn2Cc2ccccc2Cl)c(=O)[nH]1 | nt | 0.5% | -2.3% | -7.2%
Cc1nc(N2CCCCCC2)c2ccccc2n1 | -2.9% | 20.6µM* | nt | ?
Cc1ccc(S(=O)(=O)NCCC(=O)Nc2ccc(Cl)c(Cl)c2)cc1 | -1.9% | 16.4µM* | 4.2% | ?
O=C1Nc2cc(C(=O)NCCN3CCCCCC3)ccc2S/C1=C/c1ccccc1F | -0.9% | 3.66µM* | nt | 7.31µM*
Cc1cccc(CCN(C(=O)c2csnn2)C(C(=O)NC2CCCC2)c2ccco2)c1 (centres undefined) | nt | 16.4µM* | 6.2%[0.0935 µM] | 14.6µM*
Cc1cc(NC(=O)c2c(C)noc2C)no1 | nt | -13.1% | -1.3% | 2.8%
Cc1ccccc1C(=O)Nc1ccc(Br)cn1 | 1.3% | 20.6µM* | 1.0% | 9.2µM*
CCOC(=O)c1c(NC(=O)c2nn(CC)cc2Br)sc(C)c1C | 35.0% | ? | -3.1% | 16.4µM*
COc1cccc(CN2CC(C(=O)NCCc3cn4cccnc4n3)CCC2=O)c1 (centres undefined) | 4.2% | -17.4% | nt | -3.0%
Cc1sc2nc(C(C)Nc3ccccc3N3CCOCC3)[nH]c(=O)c2c1C (centres undefined) | -0.2% | 14.6µM* | 4.0% | ?
Nc1ncnc(NNC(=O)CNC(=O)c2c(F)cccc2Cl)c1[N+](=O)[O-] | nt | 0.7% | 5.0% | 3.9%
CCOc1ccc(S(=O)(=O)N(C(=O)c2ccncc2)c2ccc3oc(C)c(C(=O)OC)c3c2)cc1 | 1.7% | 0.92µM* | nt | 1.03µM*
COC(=O)c1cccc(OCCCN2CCC(C(O)(c3ccccc3)c3ccccc3)CC2)c1 | -2.4% | ? | nt | ?
O[C@@H]1CN(CC2CCCCC2)[C@@H](c2ccccc2)C[C@H]1n1cc(C2CC2)nn1 | -0.2% | 8.2µM* | nt | ?
COc1ccc(C(O)c2nc(-c3ccc(F)c(Cl)c3)cs2)cc1 (centres undefined) | 0.8% | ? | nt | ?
CCN(CC)CCCNC(=O)c1cc(Nc2ccc(OC)cc2)nc2ccccc12 | nt | 23.1µM* | nt | 18.4µM*
COc1ccccc1NC(=S)NC1CCCC1 | 0.3% | 47.9% | nt | 4.6%
O=C(CCn1cnc(-c2ccccc2)c1-c1ccccc1)N/N=C/c1ccccc1O | -12.0% | 4.61µM* | 9.5% | 5.17µM*
Cc1cccc(C)c1-n1nnnc1C(c1cc2ccccc2o1)N1CCN(C/C=C/c2ccccc2)CC1 (centres undefined) | 1.6% | 23.1µM* | nt | 18.4µM*
Clc1cccc(Cc2c(-c3cccc(Cl)c3)nc3c4ccccc4ccn23)c1 | -5.9% | 16.4µM* | nt | ?
CCOC(=O)Cn1c(=O)n(C2CCCCC2)c2nc(-c3c(F)cccc3Cl)nc(C(N)=O)c21 | 3.9% | nt | 5.3% | nt
CCOc1ccccc1C(=O)N1CCN(c2ccc(C(F)(F)F)cn2)CC1 | nt | ? | -2.4% | ?
CCCNC(=O)Nc1cc(OCC)c(N2CCOCC2)cc1OCC | -17.7% | 18.4µM* | 4.0% | ?
